Screening results (PubChem)
HT1080-NT tox: qHTS for induction of synthetic lethality in tumor cells producing 2HG: qHTS for the HT-1080-NT fibrosarcoma cell line. HT-1080-NT fibrosarcoma viability, CellTiter-Glo ATP luminescence, 48 h. Potency, µM (doses to about 46.1 µM), most hits filed as cytotoxic. 360,000 tested, 1.6% active;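 further: NT is the 2HG producing partner of a matched IDH1 knockdown line; nearly all actives have a fitted effect of over 55% in size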
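Read-out is CellTiter-Glo luminescence after 10 minutes at room temperature, following 48 hours' compound treatment of HT-1080-NT cells (750 cells/well, RPMI, 5% FBS, 37 degrees C).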
HT1080 IDH1KD tx: qHTS for induction of synthetic lethality in tumor cells producing 2HG: qHTS for the HT-1080-IDH1KD cell line; HT-1080 IDH1 knockdown viability, ATP luminescence, 48 h; Potency, µM (series often up to 46.1 µM), hits mostly cytotoxic; 360,000 tested, 2% active
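Knockdown cells (IDH1KD HT-1080) received compounds 2 h after plating at 750 cells/well and were kept 48 h at 37 °C in 5% FBS RPMI. A CellTiter-Glo luminescence read gave % activity for curve fitting.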
KB-3-1 tox: qHTS assay for MDR1-selective chemotherapeutics: Primary screen using the parental adenocarcinoma cell KB-3-1 | KB-3-1 viability, CellTiter-Glo ATP luminescence, 72 h | Potency, µM (doses to about 46.1 µM), most hits filed as cytotoxic | 400,000 tested, 1.4% active; further: nearly all actives have a fitted effect of over 60% in size
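Screening of KB-3-1 cells (DMEM, 10% FBS, phenol-red free) ran from lowest to highest compound concentration; after 72 h at 37 °C viability was read luminescently and curves fitted.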
KB-V1 MDR tox: qHTS assay for MDR1-selective chemotherapeutics: Primary screen using the drug-selected MDR subline cells KB-V1. KB-V1 MDR cells viability, CellTiter-Glo, 72 h. Potency, µM (series often up to 46.1 µM), most hits filed as cytotoxic. 400,000 tested, 3.4% active. AID 1347076, 2019; further: nearly all actives have a fitted effect of over 60% in size
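KB-V1, DMEM (no phenol red) + 10% FBS; cpd pin-transferred, titration series; 72 h, 37 degrees C; CellTiter-Glo, luminescence. Data normalized, curve-fit.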
Large screens that a line does not name were inactive. Most compounds without a hit are left out; they make up all but 5.7% or so of the library. The call rests on the fitted dose curve; in most records, active means well fitted curve in the direction sought with a large enough effect; inconclusive means small, poorly fitted or top-dose-only effect, or another doubt; inactive means no such curve, though single readings can be large; an effect the other way counts as inactive or inconclusive.

S=C1NC2=C(CCCC2=C2SCCCS2)C(c2ccccc2)N1 (configuration not stated)	none
CC1CCN(S(=O)(=O)c2ccc3c(c2)N(CC(=O)O)C(=O)CO3)CC1	none (no result: HT1080-NT tox, HT1080 IDH1KD tx)
CC1=C(C#N)C(c2cccnc2)C2=C(N1)c1ccccc1C2=O (configuration not stated)	none
Cc1cc(S(=O)(=O)NCC(C)C)ccc1OCC(=O)NCC1CCCO1 (configuration not stated)	KB-V1 MDR tox 21µM
COc1ccc(OC)c(/C=C/C(=O)N2C(=O)c3cccc(N)c3C2=O)c1	HT1080-NT tox inconclusive, HT1080 IDH1KD tx 16µM, KB-3-1 tox inconclusive, KB-V1 MDR tox inconclusive
CCN(CC)S(=O)(=O)c1nnc(NC(=O)COc2cccc(C)c2)s1	none (no result: HT1080-NT tox, HT1080 IDH1KD tx)
COc1cc(CNCCSc2nnnn2C)ccc1OCc1ccc(C)cc1	none (no result: HT1080-NT tox, HT1080 IDH1KD tx)
CC(=O)Nc1ccc(C(=O)OCC(=O)NCc2ccccc2)cc1	HT1080-NT tox inconclusive, HT1080 IDH1KD tx 26µM, KB-3-1 tox inconclusive
O=C(NNS(=O)(=O)c1ccc(CCCl)cc1)C(O)(c1ccccc1)c1ccccc1	KB-V1 MDR tox 16µM
C=CCNc1nc(N2CCCC2)nc2ccccc12	HT1080 IDH1KD tx inconclusive, KB-3-1 tox inconclusive
Cc1cccc(N2CCN(CCCNC(=O)c3ccc(NC(=O)C4=CSCCO4)cc3)CC2C)c1 (configuration not stated)	HT1080-NT tox inconclusive, HT1080 IDH1KD tx 21µM
O=C(CN1CCN(c2ccccc2)CC1)Nc1ccccc1Sc1ccccc1	KB-V1 MDR tox inconclusive
CCCNC(=O)c1cc(C2CCCCN2C(=O)c2cc(C(C)(C)C)nn2C)on1 (configuration not stated)	KB-3-1 tox inconclusive, KB-V1 MDR tox 16µM
O=C(CN1c2ccccc2Sc2ccccc21)NNC(=S)Nc1ccc(Cl)cc1Cl	HT1080-NT tox inconclusive, HT1080 IDH1KD tx inconclusive, KB-3-1 tox 21µM, KB-V1 MDR tox 13µM
CC(C)c1cccc(NC(=O)COC(=O)c2ccccc2OCc2cccc(Br)c2)c1	KB-3-1 tox inconclusive (no result: HT1080-NT tox, HT1080 IDH1KD tx)
NC(=S)n1[nH]c(-c2ccc([N+](=O)[O-])cc2)c(N=Nc2cccc([N+](=O)[O-])c2)c1=O	HT1080-NT tox 1.5µM, HT1080 IDH1KD tx 0.82µM, KB-3-1 tox inconclusive, KB-V1 MDR tox inconclusive
FC(F)(F)c1cc(Cl)c2nc(-c3ccc(Cl)cc3)c(Cc3ccsc3)n2c1	KB-3-1 tox 11.6µM
O=C(CC1S/C(=N/N=C/c2cccs2)NC1=O)Nc1ccc(Cl)c(Cl)c1 (configuration not stated)	KB-3-1 tox inconclusive, KB-V1 MDR tox inconclusive
O=C(NC(=S)Nc1ccc(NC(=O)c2cccs2)cc1)c1ccco1	none
Cc1ccccc1-c1nc(CNC(=O)NC2CCCCC2)c(C)o1	none (no result: HT1080-NT tox, HT1080 IDH1KD tx)
CNc1nc(N2CCCN(C)CC2)nc2cc(OC)c(OC)cc12	none (no result: KB-3-1 tox, KB-V1 MDR tox)
Cc1ccc(NC(=O)C2CC(=O)N(C(C)c3ccccc3)C2)cc1 (configuration not stated)	KB-V1 MDR tox 18µM
O=S(=O)(Oc1ccccc1)c1ccc(Cl)c(Cl)c1	KB-V1 MDR tox inconclusive
COCCNC(=O)c1cccc(Nc2nc(-c3ccccc3)c3cc(Cl)ccc3n2)c1	HT1080 IDH1KD tx inconclusive, KB-3-1 tox 14.6µM, KB-V1 MDR tox inconclusive
O=CC1=C(c2ccccc2)Oc2ccccc2O1	HT1080-NT tox inconclusive, HT1080 IDH1KD tx 16µM, KB-3-1 tox inconclusive, KB-V1 MDR tox inconclusive
Cc1cccc(C)c1NC(=O)CCCSc1nnc(-c2ccc(Cl)cc2)n1-c1ccccc1	HT1080 IDH1KD tx inconclusive, KB-3-1 tox 4.11µM, KB-V1 MDR tox 2.91µM
CCCC(=O)OCCNc1cc(Sc2nc3ccccc3[nH]2)c2nonc2c1[N+](=O)[O-]	HT1080-NT tox 21µM, HT1080 IDH1KD tx inconclusive, KB-3-1 tox inconclusive
O=c1c2sc3ccccc3c2n(Cc2cccc(F)c2)c(=O)n1CCc1ccccc1	none (no result: HT1080-NT tox, HT1080 IDH1KD tx)
COc1ccc(C2=NN(C(=O)COc3ncnc4ccccc34)C(c3ccco3)C2)cc1 (configuration not stated)	HT1080 IDH1KD tx inconclusive
COc1ccccc1C(=O)NCCn1cc(SCc2ccc(C)cc2)c2ccccc21	none (no result: HT1080-NT tox, HT1080 IDH1KD tx)
COc1ccc(CNC(=O)c2ccc3c(=O)n(-c4ccccc4)c(=O)[nH]c3c2)cc1	none
Cc1ccc2cc(C)c(SCC(=O)Nc3ccc(S(=O)(=O)N4CCCC4)cc3)nc2c1	none
Cc1ccc(CNCC(O)(c2ccccc2)c2ccc(Cl)cc2)cc1 (configuration not stated)	HT1080-NT tox 23.1µM, HT1080 IDH1KD tx inconclusive, KB-V1 MDR tox inconclusive
CC1CCCCC1NC(=O)c1ccco1 (configuration not stated)	none
CCc1cc(CNC(=O)c2cccc(OC3CCN(S(C)(=O)=O)CC3)c2)on1	HT1080-NT tox 16µM, KB-3-1 tox inconclusive, KB-V1 MDR tox inconclusive
CC(=O)Nc1cccc(C(=O)/C=C/c2ccc(Br)cc2)c1	HT1080-NT tox inconclusive, KB-V1 MDR tox inconclusive
O=C1CCC(/C=C/c2ccccc2)=NN1Cc1ccccc1Cl	none
O=C(/C=C/c1ccc(Cl)cc1Cl)N(Cc1ccccc1)C1CCS(=O)(=O)C1 (configuration not stated)	HT1080 IDH1KD tx inconclusive, KB-V1 MDR tox inconclusive
O=C(Cn1ncc(Cl)c(Cl)c1=O)N1CCc2ccccc21	HT1080-NT tox 4.61µM, HT1080 IDH1KD tx 2.91µM, KB-3-1 tox inconclusive, KB-V1 MDR tox inconclusive
CCN(CC(=O)Nc1ccc2c(c1)OCCO2)Cc1cc(=O)oc2c(C)c(C)ccc12	KB-V1 MDR tox 4.1µM
CC(/C=N/NC(=O)c1ccccc1C)=C\c1ccccc1	none
O=C(CC(=O)c1ccncc1)c1ccccc1	KB-V1 MDR tox 18µM
O=C(CN1CCN(CCC(=O)Nc2ccccc2F)CC1)Nc1ccc(Cl)cc1	KB-V1 MDR tox 4.6µM
COc1cccc(C(=O)N/N=C/C(Br)=C/c2ccccc2)c1	HT1080-NT tox inconclusive, HT1080 IDH1KD tx 11.6µM, KB-3-1 tox inconclusive, KB-V1 MDR tox 3.66µM
